The list is not random: actives were taken first. Their share in the collection is about 4.6%.
NALP3 yeast inh: NALP3 inflammasome inhibitors in reconstituted yeast, primary screen, luminescence, uHTS | Yeast reconstituted NLRP3/ASC/caspase-1, beta-gal luminescence, 24 h | inhibition, % at 10 µM | 0.39% of 330,000 active | AID 2825, 2010;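 active means inhibition of 50% or more; inactive means inhibition below 50%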
tim23-1 inh: growth inhibitors of tim23-1 mutant yeast, primary screen, luminescence, uHTS. S. cerevisiae tim23-1 growth, BacTiter-Glo luminescence, 24 h. inhibition, % at 20 µM. 1.3% of 330,000 active;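 active means growth inhibition of the mutant yeast at or above 50%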;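 further: temperature-sensitive mutant grown at 25 °C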
TIM10 inh: growth inhibitors of isogenic TIM10 control yeast, primary screen, counter-screen for tim10-1 yeast inhibitor project, luminescence, uHTS; 1.4% of 330,000 active; S. cerevisiae TIM10 strain growth, BacTiter-Glo luminescence, 24 h; inhibition, % at 10 µM;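 active means inhibition of 40% or more at the single tested concentration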;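 further: wild-type TIM10 isogenic control strain grown at permissive 25 °C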
SKKanGAS inh: S. pyogenes SKKanGAS growth inhibitors in kanamycin, primary screen, streptokinase expression inhibitor project, SKKanGAS strain, BacTiter-Glo luminescence. 1.3% of 300,000 active. 6 h. inhibition, % at 7.5 µM;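 active means mean replicate score, as percent of positive control median, at least 50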;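 further: strain carries kanamycin resistance gene driven by streptokinase promoter and grows in 40 µg/ml kanamycin; loss of luminescence reflects streptokinase promoter inhibition or plain growth inhibition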
PfHsp90 set2: growth inhibition of PfHsp90-expressing yeast, primary screen, antimalarial PfHsp90 inhibitor project, S. cerevisiae, BacTiter-Glo luminescence, single point, set 2 | BacTiter-Glo ATP, 48 h; yeast lacking PDR1 and PDR3 efflux regulators | inhibition, % at 9.4 µM | 0.32% of 310,000 active | AID 504621, 2011;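 active means every replicate shows inhibition above about 80%, whatever the replicate mean, limit read from the data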
tim10-1 inh: growth inhibitors of tim10-1 mutant yeast, primary screen, luminescence, uHTS. S. cerevisiae tim10-1 ts strain growth, BacTiter-Glo, 24 h. inhibition, % at 20 µM. 2.2% of 330,000 active. AID 463190, 2010;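 active means inhibition of at least 40%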;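 further: mutant grown at 25 °C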
Of the large screens only hits and unclear results are named; the others gave an inactive call.

COc1ccc(C(=O)Cn2nnc(-c3ccccc3NC(=O)c3ccco3)n2)cc1	SKKanGAS inh 54.5
COC(=O)/C=C/c1ccc2c(c1)S(=O)(=O)N(Cc1ccc(OC)cc1)[C@H]2CC(=O)OC	none
CCOc1ccc(NC(=O)CSc2nnc(Cc3ccccc3)c(=O)n2N)cc1	SKKanGAS inh 54.8
CN(Cc1ccccc1)C(=O)N1CCOCC1	none
O=C(O)c1cccc2c1Cc1cc(Cl)ccc1-2	PfHsp90 set2 107.2 (no result: NALP3 yeast inh, tim23-1 inh, TIM10 inh, SKKanGAS inh, tim10-1 inh)
CC1CN(C(=O)c2ccc(NS(=O)(=O)c3ccc(F)c(F)c3)cc2)CC(C)O1 (configuration not stated)	none
Cc1cccc(NC(=O)c2nc[nH]c2C(=O)N[C@@H](Cc2ccccc2)C(=O)OCc2ccccc2)c1	SKKanGAS inh 64
COc1ccc(-c2cccc3c2C2CC3CCN2C(=O)OCc2ccccc2)cc1 (configuration not stated)	none (no result: NALP3 yeast inh, tim23-1 inh, TIM10 inh, SKKanGAS inh, tim10-1 inh)
O=C(CCCCCN1C(=O)c2ccccc2C1=O)Nc1ccc(C(=O)O)cc1	none
O=C(Nc1nnc(-c2ccc3c(c2)CCCC3)o1)c1ccccc1Cl	SKKanGAS inh 90.1
O=C1CS/C(=C/C(=O)c2ccccc2)N1	none
CC1=C(C(=O)OCc2ccc([N+](=O)[O-])cc2)N2C(=O)C(NC(=O)Cc3ccccc3)C2SC1 (configuration not stated)	none
Cc1nn(Cc2ccc(C(=O)Nc3nc4c(C)cccc4s3)o2)c(C)c1Br	SKKanGAS inh 58
Cc1ccc2nc(N/C(=N/S(=O)(=O)c3ccc(F)cc3)c3ccccc3)sc2c1	SKKanGAS inh 51.0
O=C(C1=C[C@@H](c2ccccc2)C[C@@H](OCc2ccc(CO)cc2)O1)N1CCCCCCC1	none
Oc1ccc(Br)cc1CNc1cccc2cccnc12	SKKanGAS inh 55
COc1ccc(NC(=O)C2CCN(C(=O)[C@@H]3Cc4ccccc4CN3C(=O)OC(C)(C)C)CC2)cc1	none
CC1(C)S[C@@H]2[C@H](NC(=O)COc3ccccc3)C(=O)N2C1C(=O)OCC1CCCCC1 (some centres not stated)	SKKanGAS inh 64 (no result: PfHsp90 set2)
CCC(=O)NC(c1cccs1)c1cc([N+](=O)[O-])c2cccnc2c1O (configuration not stated)	none
Cc1cccc(N2CCN(C(c3cccs3)c3nnnn3C(C)(C)C)CC2)c1C (configuration not stated)	none
Cc1ccc(NS(=O)(=O)c2cc([N+](=O)[O-])ccc2NNC(=S)Nc2cccc(Cl)c2)c(C)c1	SKKanGAS inh 88.5 (no result: NALP3 yeast inh, tim23-1 inh, TIM10 inh, tim10-1 inh)
CC(Oc1ccc(Cl)cc1Cl)c1nc(-c2ccc(NC(=O)c3ccco3)cc2)no1 (configuration not stated)	SKKanGAS inh 54.0
COc1cccc2c1C(=O)c1c(O)c3c(c(O)c1C2=O)CC(O)(C(C)=O)CC3OC1CC(N(C)C)C(O)C(C)O1 (configuration not stated)	PfHsp90 set2 98.0 (no result: NALP3 yeast inh, tim23-1 inh, TIM10 inh, SKKanGAS inh, tim10-1 inh)
O=C(N/N=C\c1ccc(Cl)s1)c1ccc(Cn2cccn2)o1	none
CCOC(=O)Nc1cc(N)ncn1	none (no result: NALP3 yeast inh, tim23-1 inh, TIM10 inh, SKKanGAS inh, tim10-1 inh)
CCCc1cc(=O)[nH]c(SCC(=O)Nc2ccc([N+](=O)[O-])cc2C#N)n1	none
CCCc1cc(=O)n2[nH]cc(-c3ccc(Cl)cc3)c2n1	SKKanGAS inh 84.8
Cn1c(CNc2ccc(Cl)cc2)nnc1SCc1ccccc1	PfHsp90 set2 121.0
CC1(C)OC(C(O)(c2ccccc2)c2ccccc2)[C@@H](C(O)(c2ccccc2)c2ccccc2)O1 (some centres not stated)	SKKanGAS inh 51.4 (no result: NALP3 yeast inh, tim23-1 inh, TIM10 inh, tim10-1 inh)
COC(=O)C1=C(C)N=C2SCCC(=O)N2C1/C=C/c1ccccc1 (configuration not stated)	none
Cc1ccc2c(CN(C)Cc3ccc(Cl)cc3Cl)cc(=O)oc2c1	SKKanGAS inh 52.7
CC(C)c1ccc(Nc2nnns2)cc1	none
N#CCC(=O)Nc1ccc(C(=O)OC(C(=O)Nc2cc(C(F)(F)F)ccc2Cl)c2ccccc2)cc1 (configuration not stated)	SKKanGAS inh 61.4
C=C(C)[C@@H]1CCC2(C(=O)O)CC[C@]3(C)[C@H](CC[C@@H]4[C@@]5(C)CCC(=O)C(C)(C)[C@@H]5CC[C@]43C)[C@@H]12 (some centres not stated)	SKKanGAS inh 104.4
O=C(N/N=C\c1cc(Cl)ccc1O)c1ccc(S(=O)(=O)N2CCCCC2)cc1	SKKanGAS inh 120.6
CCCCc1cc(=O)oc2c(C)c(OCc3nn[nH]n3)ccc12	none
Cc1cccc(C(=O)O/N=C(\c2ccccc2)c2cccnc2)c1	none
CC1(C)C[C@@H](O)CC2(C1)C[C@]1(C)CC(O)[C@H]2C(C)(C)C1 (some centres not stated)	none (no result: PfHsp90 set2)
O=C(COC(=O)c1ccc([N+](=O)[O-])o1)Nc1ccc(F)cc1	none (no result: SKKanGAS inh)
O=C(N/N=C/c1cc(Cl)ccc1O)c1cccnc1	SKKanGAS inh 84.6
Cc1cc(NC(=O)c2ccc(Cn3nc(C)c(Br)c3C)o2)no1	none
CCN(CC)c1ccc(/C=c2\sc3nnc(-c4ccccc4Cl)n3c2=O)cc1	none
O=S(=O)(NCC1CCCO1)c1ccc(S(=O)(=O)N(Cc2ccc(F)cc2)Cc2ccco2)cc1 (configuration not stated)	none
CCc1nnc(NC(=O)c2sc3nc4cc(C)ccc4cc3c2N)s1	SKKanGAS inh 93
N#Cc1ccc(C(=O)Nc2cccc(S(=O)(=O)NC3=NCCC3)c2)cc1	none (no result: SKKanGAS inh)
CCCCC(CC)C(=O)N1CCN(C(=O)c2ccco2)CC1 (configuration not stated)	none
COc1cccc(CNCC(O)(c2ccc(Cl)cc2)c2ccc(Cl)cc2)c1	SKKanGAS inh 83.6
Cc1cc(N2CCOCC2)nc(SCc2ccc(Cl)cc2Cl)n1	none
CCOc1ccc(NC(=O)CNC(=O)c2nn(-c3ccc(OC)cc3)c(=O)c3ccccc23)cc1	none
CCN(CC(=O)Nc1ccccc1C(F)(F)F)C(=O)c1cc(-c2ccccc2)nn1-c1ccccc1	SKKanGAS inh 50.8
CCCNC(=S)Nc1ccccc1	none
CCCCc1nc(N2CCN(C(=O)c3ccco3)CC2)c(C#N)c2c1CCCC2	SKKanGAS inh 97
COc1ccc(-c2csc(NC(=O)c3ccccc3NS(=O)(=O)c3ccc(F)c(F)c3)n2)cc1	SKKanGAS inh 84.0
COc1ccc(-n2c(SCC(=O)Nc3ccccc3)nc(O)cc2=O)cc1	SKKanGAS inh 49.6
O=C(COc1ccc(-c2ccccc2)cc1)N/N=C/c1cc(O)ccc1Br	SKKanGAS inh 98.2
O=C(CCc1ccccc1)NC(c1cccs1)c1cc(Cl)c2cccnc2c1O (configuration not stated)	SKKanGAS inh 66.8, PfHsp90 set2 101.4 (no result: NALP3 yeast inh, tim23-1 inh, TIM10 inh, tim10-1 inh)
FC(F)(F)c1cc(C(F)(F)F)c2ccc(N3CCN(c4ccc(Cl)cc4)CC3)nc2n1	none
O=C(NCc1ccc(C(F)(F)F)cc1)c1ccc2c(c1)S(=O)(=O)c1ccccc1C2=O	SKKanGAS inh 50.7
CC(NC(=S)NC1CCC(C(C)(C)C)CC1)c1ccccc1 (configuration not stated)	SKKanGAS inh 81.4
Clc1ccc(-c2ccc(/C=N/Nc3cc(N4CCOCC4)nc(N4CCOCC4)n3)o2)cc1	SKKanGAS inh 75.7
COc1cc(Br)cc(/C=N/NC(=O)Cc2ccccc2)c1O	SKKanGAS inh 109.2
